Laboratory results from PubChem BioAssay AID686970 (National Center for Advancing Translational Sciences (NCATS), 2013).
The campaign covered roughly 360,000 compounds. About 6,000 (1.7%) were called active. Where a call stands in place of a potency, no number is given. Inconclusive results (about 8%) are left out. Calls follow the shape of the dose curve; as a rule, active = well fitted cell-killing curve with a large enough effect; inconclusive = small, poorly fitted or top-dose-only effect, or effect the other way; inactive = flat fitted curve, though single readings scatter. The sample as a whole holds a higher share of actives than the screen did.

Assay: qHTS for induction of synthetic lethality in tumor cells producing 2HG: qHTS for the HT-1080-NT fibrosarcoma cell line; also: nearly all actives have a fitted effect of over 55% in size
Conditions: HT-1080-NT fibrosarcoma viability, CellTiter-Glo ATP luminescence, 48 h; series mostly up to 46.1 µM
From the text: Unbiased genomic sequencing for 22 glioma genomes found recurrent mutation of IDH1 on chromosome 2q33, a gene encoding the cytosolic isoform of IDH1 associated with the tricarboxylic acid cycle (TCA) that catalyzes the oxidative decarboxylation of isocitrate, yielding alpha-ketoglutarate and CO2 via NADP+ to NADPH conversion. Subsequent studies confirmed the recurrent IDH mutations in up to 70% of secondary gliomas and in 10% of AML cases. In addition, the somatic mutation of cancer-associated IDH1 is a point mutation resulting in various amino-acid substituents at Arginine132 (IDH1 R132), a key residue found in the enzyme's active site that when mutated, results in the loss-of-function in metabolizing isocitrate but confers a gain-of-function to produce the oncometabolite 2-hydroxyglutarate (2HG). This in effect defines IDH1 as an oncogene and provides an extraordinary opportunity to discover chemical probes against mutant IDH1 that may translate into much needed new therapies for glioma and AML patients.
This assay aims to perform a synthetic lethal screen for chemical probes specific for 2HG-producing tumor cells using matched paired cell lines (1) HT-1080-NT fibrosarcoma cell line that overproduces 2HG and (2) HT-1080-IDH1KD cell line which has IDH1 expression knocked-down. Desirable compounds are toxic to the NT fibrosarcoma cells but not to the IDH1KD cell line. The data in this AID corresponds to the results of the qHTS against the HT-1080-NT fibrosarcoma cell line.
[1] Dang L, Jin S, Su SM. IDH mutations in glioma and acute myeloid leukemia. Trends of Mol Med. 2010; 16(9): 387-97.
[2] Dang L et al. Cancer-associated IDH1 mutations produce 2-hydroxyglutarate. Nature. 2010; 465(7300):966.
NIH Molecular Libraries Probe Production Centers Network [MLPCN]
NIH Chemical Genomics Center [NCGC]
Assay Submitter (PI): Lenny Dang Ph.D., Agios Pharmaceuticals
Suspensions of trypsinized HT-1080-NT cells were dispensed into white, tissue culture-treated, solid 1536-well plates at 5uL/well (750 cells/well final concentration) in RPMI medium supplemented with 5% FBS. Plates were incubated at 37 degrees C for 2 hours, after which 23 nL of compounds or DMSO were delivered to each well using a pin tool. Plates were then incubated at 37 degrees C for an additional 48 hours. CellTiter-Glo viability reagent (Promega) was dispensed into wells (2.5uL/well) and incubated at room temperature for 10 minutes. The plates were measured on a PerkinElmer ViewLux plate reader for luminescent signal (clear filter, 1 sec exp). DMSO-treated control wells and media-only (no cells) control wells were used to normalize %Activity of identified toxic compounds; DMSO-treated wells corresponded to 0%Activity (100% viability), while media-only controls were used to normalize 100%Activity (0% viability).
Concentration-response curves were fitted to the signals arising from the resulting luminescence. The concentration-effect curves were then classified based on curve quality (r2), response magnitude and degree of measured activity, and compounds were subsequently categorized based on their curve class.
Potency is read from the fitted curve at half-maximal effect.

Structure (SMILES)	Potency	activity, negative = less viability
Cc1ccc([C@@H]2CC(=O)[C@@H]3CN(S(=O)(=O)c4ccc(C)cc4)[C@H](c4ccccc4F)C[C@@H]3N2S(=O)(=O)c2ccc(Cl)cc2)cc1	inactive	
CCc1ccc(OCC2c3cc(OC)c(OC)cc3CCN2C(C)=O)cc1 (configuration not stated)	16.4 µM (active)	
COC(=O)C[C@H]1C=C[C@H](NC(=O)c2ccc(F)cc2)[C@@H](CO)O1	inactive	
CCC(CC)C(C(=O)NC1CCCC1)N1CCN(c2cc(C)nc3ccccc23)CC1 (configuration not stated)	inactive	
CN1CCN(C(=O)c2ccc(NC(=O)c3ccc(Br)o3)cc2)CC1	inactive	
COc1ccc(OC)c(C(O)c2ncc(-c3cccc(C(F)(F)F)c3)[nH]2)c1 (configuration not stated)	inactive	
CC(C)c1cc(C(=O)N(C)C2CCCN(Cc3ccccc3F)C2)n(C)n1 (configuration not stated)	inactive	
Nc1nc2c(ncn2[C@@H]2O[C@H](CNCc3ccc(OCCCN4CCOCC4)cc3)[C@@H](O)[C@H]2O)c(=O)[nH]1	inactive	
O=C(Nc1ccc(N2C(=O)c3cccc4cccc(c34)C2=O)cc1)c1ccc(N2CCCCC2)c([N+](=O)[O-])c1	inactive	
O=C1/C(=C/c2cccs2)CCc2ccccc21	inactive	
O=C(NCCc1ccccc1)c1cccc(NC(=O)c2ccccc2)c1	inactive	
O=C(Nc1ccc(S(=O)(=O)Nc2ccccn2)cc1)c1ccccc1	inactive	
COc1ccc(NC(=O)CN2C(=O)NC(C)(c3ccccc3)C2=O)cn1 (configuration not stated)	inactive	
O=C(c1cc2cc(F)ccc2[nH]1)N1CCN(c2ccc(F)cc2)CC1	inactive	
Cc1ccc(S(=O)(=O)N2CCC(=O)N([C@H](COCc3ccccc3)C(C)C)CC2)cc1	inactive	
CCCCNC(=O)C[C@@H]1C[C@@]2(C(=O)OC)CC(C)(C)CC=C2N(Cc2ccco2)C1=O	inactive	
CCOC(=O)[C@]12CCCC=C1N(Cc1ccc3c(c1)OCO3)C(=O)[C@H](CC(=O)NCc1cccs1)C2	inactive	
O=C(Nc1ccccc1F)c1ccc(S(=O)(=O)N2CCCCCC2)cc1		-4.83% [at 9.24 µM] (inactive)
Cc1ccc(C=O)c([B-](F)(F)F)c1	inactive	
COC(=O)[C@]12CCCCC=C1N(Cc1ccco1)C(=O)[C@H](CC(=O)NCC1CCCCC1)C2	inactive	
COc1ccc(CN2C(=O)C(CC(=O)NC3CCCCC3)CC(C(=O)N3CCOCC3)=C2C)cc1 (configuration not stated)	inactive	
CCOc1cc(/C=N/Nc2cc(C)nc3ccc(C)cc23)ccc1O	inactive	
Cn1c(=O)c([N+](=O)[O-])c(Oc2ccccc2)c2ccccc21	18.4 µM (active)	
Cc1ccccc1S(=O)(=O)NC(=O)C1(C)CCN1C(=O)C1(c2ccc(Cl)cc2)CC1 (configuration not stated)	inactive	
C[C@@H](NC(=O)OC(C)(C)C)c1nnc(S(=O)(=O)Cc2ccccc2)o1	16.4 µM (active)	

Structure (SMILES)	Potency	activity, negative = less viability
COc1ccc(N/N=C2/CCCCC2=O)cc1	1.26 µM (active)	
CC1(Oc2cccc(F)c2)CCN(Cc2ccccc2OC(F)F)C1 (configuration not stated)	inactive	
CC(C)C[C@H]1CNC(=O)C(=O)N1C[C@@H]1CCCN1C[C@H](Cc1ccccc1)N1C[C@H](CC(C)C)N(CC2CCCCCC2)C(=O)C1=O	inactive	
CN(C)C(CNC(=O)Cc1ccc([N+](=O)[O-])cc1)c1ccccc1 (configuration not stated)	inactive	
CCc1ccc(C2C(C#N)=C(N)Oc3n[nH]c(CC(=O)OC)c32)cc1 (configuration not stated)	inactive	
O=C(CSc1nc2cccc(F)c2c(=O)n1-c1ccccc1)Nc1ccc2c(c1)CCC2	inactive	
COc1cc(SC#N)ccc1N=Cc1c(C)[nH]n(-c2ccc(C)cc2)c1=O	25.9 µM (active)	
COc1cc(OC)cc(C(=O)N[C@H](C(=O)NNC(=O)c2ccc(Br)cc2)C(C)C)c1	inactive	
CN(C)S(=O)(=O)Oc1ccccc1C(=O)Nc1ccccc1Cl	inactive	
O=S1(=O)CC(N2CCN(Cc3ccccc3F)CC2)CN1Cc1cn(Cc2cccc(C(F)(F)F)c2)nn1 (configuration not stated)	inactive	
Cc1ccc(O)c(CNc2nc3ccccc3[nH]2)c1	inactive	
O=C(COC(=O)c1ccc([N+](=O)[O-])cc1Cl)NC(=O)c1ccccc1	inactive	
Cc1ccc(S(=O)(=O)NN=C2CC(C)(C)CC(=O)C2(C)C)cc1	inactive	
CCc1ccccc1NC(=O)[C@@H]1CCC(=O)N1C1OC(=O)c2c1ccc(OC)c2OC (some centres not stated)	inactive	
CSc1ncnc2c1ncn2CCCNCC(C)c1ccccc1 (configuration not stated)	inactive	
COc1cccc(-c2cc(NC(C)=O)c3ncc(-c4cccc(C(C)=O)c4)n3c2)c1	inactive	
CN(C)CCN(C(=O)CN1C(=O)c2ccccc2C1=O)c1nc2cc3c(cc2s1)OCCO3	inactive	
CCCC(=O)N1CCC1(C)C(=O)NCc1ccc(C(C)C)cc1 (configuration not stated)	inactive	
CCc1oc(-c2ccc(OC)cc2)c(C(=O)OCCCCCO)c1C(C)OCCO (configuration not stated)	inactive	
O=C1c2cccc3c([N+](=O)[O-])ccc(c23)C(=O)N1CC1CCCO1 (configuration not stated)	23.1 µM (active)	
CN(C)c1ccc(Nc2c3c4c(cccc4n(C)c2=O)C(=O)c2ccccc2-3)cc1	5.8 µM (active)	
COc1cc(CNc2ncnc3c2ncn3[C@H]2CN(Cc3cccs3)C[C@@H](CO)O2)cc(OC)c1OC	inactive	
CC(=O)NC(c1ccccc1)c1nc(-c2ccccc2C)cs1 (configuration not stated)	inactive	
C[C@H]1COc2cc(N3CCSCC3)ccc2S(=O)(=O)N1	inactive	
COc1ccc(S(=O)(=O)/N=C2\C=C(NS(=O)(=O)c3ccccc3)C(=O)c3ccccc32)cc1	18.4 µM (active)	

Structure (SMILES)	Potency	activity, negative = less viability
CC(=O)Oc1ccc(Cn2c(C)c(C(=O)NCc3ccc(C#N)cc3)sc2=O)cc1	inactive	
COc1ccc(C(=O)NN(C)c2nc(-c3ccccc3)cc(C)c2S(C)(=O)=O)cc1	inactive	
COc1ccc(CN2CCCC(CNC(=O)c3ccc(F)cc3)C2)cc1OC (configuration not stated)	inactive	
COc1ccc2sc(-c3ccc(S(C)(=O)=O)cc3)c(C#Cc3cncn3C)c2c1	20.6 µM (active)	
COc1cccc(OCCOc2cccc(/C=N/n3cnnc3)c2)c1	inactive	
COC(=O)[C@@]12C[C@@H](CC(=O)N3CCCCC3)C(=O)N(Cc3ccc4c(c3)OCO4)C1=CCC(C)(C)C2	inactive	
O=C(N=C1SC2CS(=O)(=O)CC2N1Cc1ccccc1)c1ccccc1 (configuration not stated)	inactive	
Cc1ccc(-c2nc3ccc(Cl)cn3c2Cc2ccccc2)cc1	inactive	
CCOC(=O)[C@]12CCCC=C1N(CCC1=CCCCC1)C(=O)[C@H](CC(=O)N1CCSCC1)C2	inactive	
CN(c1ccccc1)S(=O)(=O)c1cc(C(=O)Nc2nc3ccccc3[nH]2)ccc1Cl	inactive	
CCOC(=O)C1=CC[C@@H](c2ccccc2)N(S(=O)(=O)c2ccc(C)cc2)[C@H]1c1ccc(CC)cc1	inactive	
O=C1c2ccccc2C(c2nc3ccccc3[nH]2)N1c1ccccc1 (configuration not stated)	inactive	
CCN1C(=O)[C@H]2[C@@H](c3ccc(C(F)(F)F)cc3)N[C@]3(CCCN(Cc4ccc(Br)cc4)C3=O)[C@H]2C1=O	inactive	
COC(=O)c1sc(-c2ccc(C(C)(C)C)cc2)cc1NC(=O)/C=C/C(=O)O	11.6 µM (active)	
NC(c1ccccc1)c1csc(NC(=O)Nc2cccc(C(F)(F)F)c2)n1 (configuration not stated)	18.4 µM (active)	
C[C@H]1CN(c2ccc(Br)cc2)C(=O)[C@@H]1CC(=O)Nc1ccc(Br)cc1	inactive	
O=C(NCc1ccc(F)cc1F)[C@@H]1CCCN1C(=O)[C@@H]1CCCN1C(=O)c1cccc(Cl)c1	inactive	
CCCCOc1ccc(NC(=O)CSCC(=O)OCC)cc1	inactive	
C#Cc1cc(N2CCN(C(=O)c3ccoc3)CC2)n2nc(-c3cccc(Cl)c3)cc2n1	14.6 µM (active)	
CCCC(=O)Nc1nc2ccc(NC(=O)c3cccnc3)cc2s1	6.31 µM (active)	
CN(Cc1c(F)cccc1Cl)C(=O)COC(=O)Cn1cnc2ccccc2c1=O	inactive	
COc1ccc(OC)c(CN2C(=O)CCC2(C)c2nnnn2Cc2ccccc2)c1 (configuration not stated)	inactive	
O=C(O)c1ccc(NC(=O)c2ccc(COc3ccc(Cl)cc3)o2)cc1	inactive	
NC1=CC(=O)C(=O)c2cccnc21	25.9 µM (active)	
O=C(Cc1ccccc1)Nc1ccc(NC(=O)c2cccnc2)cc1	inactive	

Structure (SMILES)	Potency	activity, negative = less viability
C[C@@H]1CN([C@H](C)CO)C(=O)c2cc(Br)cnc2O[C@@H]1CN(C)Cc1cncnc1	inactive	
Cc1cc(C)cc(OCC(=O)NCc2cc(C)nc3ccccc23)c1	inactive	
O=C1CC[C@@H](C(=O)N2CSC[C@@H]2C(=O)Nc2ccc(C(F)(F)F)cc2)N1	inactive	
Cc1cc(N)n2nc(-c3ccc(C(C)(C)C)cc3)cc2n1	16.4 µM (active)	
CCCCN(CCCC)CCC(O)c1cc2c(Cl)cc(Cl)cc2c2cc(C(F)(F)F)ccc12 (configuration not stated)	14.6 µM (active)	
COc1ccc(CCNC(=O)NS(=O)(=O)c2ccc(C)cc2)cc1OC	inactive	
O=S(=O)([N-]c1nc2ccccc2nc1-[n+]1ccc(Cc2ccccc2)cc1)c1ccc(Br)s1	14.6 µM (active)	
CC1(C)CCc2cc(S(=O)(=O)N3CCN(c4nc(-c5cccs5)nc5ccccc45)CC3)ccc2O1	inactive	
CNC(=O)C[C@H]1C(=O)N(Cc2ccccc2)C[C@@H]1CSC	inactive	
O=C(CSCc1ccccc1)Nc1ccccc1	inactive	
Cc1ccc(Cc2c(-c3ccc(Cl)cc3)nc3c4ccccc4ccn23)cc1	inactive	
O=C(Nc1ccc(Cl)c(C(F)(F)F)c1)C1Cc2c(-c3ccccc3Oc3ccccc3)ccnc2O1 (configuration not stated)	inactive	
CCOC(=O)N1CCN(C(=O)C2CCN(S(=O)(=O)c3cc(Cl)ccc3OCC)CC2)CC1	inactive	
COc1ccc(C(C(=O)NCc2ccccc2)n2c(=O)c(-c3ccccc3)nc3ccccc32)cc1 (configuration not stated)	inactive	
Cc1[nH]c(=O)c(C(=O)/C=C/c2ccccc2)c2c1CCCC2	7.08 µM (active)	
COc1ccccc1NC(=O)C1CCCN1S(=O)(=O)c1ccc(Cl)cc1 (configuration not stated)	inactive	
COc1ccc(CCNC(=O)Nc2ccc3c(c2)c(=O)n(C)n3C)cc1OC	inactive	
Clc1ccc2nc(-c3ccccc3)nc(C(Cl)Cl)c2c1	4.61 µM (active)	
Cc1ccc(S(=O)(=O)N2CC[C@H]3[C@@H](C2)C(=O)C[C@@H](c2ccccc2)N3S(=O)(=O)c2ccc(C)cc2)cc1	inactive	
COc1cc2c(cc1OC)CN(C(=O)c1cc(=O)c3ccccc3o1)CC2	5.8 µM (active)	
O=C(COC(=O)CCc1c[nH]c(=O)[nH]1)Nc1ccccc1Cl	inactive	
COc1cc(CCN=Cc2ccccc2O)c([N+](=O)[O-])cc1OC	inactive	
